Laboratory results reported in article PMC4336329 (PLoS ONE, 2015).
Screen size: about 310,000 compounds; about 14,000 (4.5%) showed an effect of 50% or more. The effect is printed as a negative number. What follows is part of a selection rich in strong results, with near analogues and random picks from the rest.

What follows are molecules tested against human ether-à-go-go-related gene (hERG) potassium channel (human, UniProt Q12809) (assay: primary screen, population patch clamp on CHO cells stably expressing hERG; higher = less effect of the substance).
Chain of human ether-à-go-go-related gene (hERG) potassium channel (Q12809 whole entry, looked up): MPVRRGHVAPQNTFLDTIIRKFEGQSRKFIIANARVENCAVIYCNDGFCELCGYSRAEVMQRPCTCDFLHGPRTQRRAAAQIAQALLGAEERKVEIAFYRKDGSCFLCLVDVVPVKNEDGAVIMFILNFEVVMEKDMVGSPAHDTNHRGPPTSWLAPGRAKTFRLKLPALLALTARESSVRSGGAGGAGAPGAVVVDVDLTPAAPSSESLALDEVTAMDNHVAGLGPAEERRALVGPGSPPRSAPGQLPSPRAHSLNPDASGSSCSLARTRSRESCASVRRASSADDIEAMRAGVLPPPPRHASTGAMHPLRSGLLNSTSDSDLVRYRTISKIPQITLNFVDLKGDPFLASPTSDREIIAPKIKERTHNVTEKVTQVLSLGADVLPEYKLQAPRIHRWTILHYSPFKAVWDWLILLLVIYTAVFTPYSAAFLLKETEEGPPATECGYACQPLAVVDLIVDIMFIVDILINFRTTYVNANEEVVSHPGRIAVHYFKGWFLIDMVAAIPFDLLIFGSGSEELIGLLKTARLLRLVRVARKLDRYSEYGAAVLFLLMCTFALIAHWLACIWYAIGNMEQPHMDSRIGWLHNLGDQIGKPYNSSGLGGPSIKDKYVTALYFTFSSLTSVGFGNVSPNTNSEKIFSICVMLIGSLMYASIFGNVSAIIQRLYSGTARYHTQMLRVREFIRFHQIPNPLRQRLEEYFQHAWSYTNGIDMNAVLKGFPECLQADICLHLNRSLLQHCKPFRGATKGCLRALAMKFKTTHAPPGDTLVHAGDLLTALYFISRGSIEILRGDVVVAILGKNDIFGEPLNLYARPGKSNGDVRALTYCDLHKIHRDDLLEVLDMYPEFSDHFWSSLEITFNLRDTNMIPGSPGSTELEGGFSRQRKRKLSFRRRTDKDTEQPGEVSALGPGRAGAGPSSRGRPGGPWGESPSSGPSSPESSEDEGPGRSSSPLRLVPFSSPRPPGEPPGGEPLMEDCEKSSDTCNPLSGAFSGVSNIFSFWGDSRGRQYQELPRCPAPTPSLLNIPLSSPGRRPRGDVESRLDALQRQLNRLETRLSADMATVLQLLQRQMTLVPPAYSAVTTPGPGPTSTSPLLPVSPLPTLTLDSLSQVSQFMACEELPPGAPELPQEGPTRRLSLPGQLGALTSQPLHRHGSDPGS
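Also: peak tail current of the secondary pulse compared with the same well before compound.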

Compound	hERG current change (%, negative = inhibition) at 10uM [%]
Cc1cc(OCCN2CCC(Cc3ccccc3)CC2)ccc1[N+](=O)[O-].O=C(O)C(=O)O	-79.1
O=C(NCCc1ccccc1)C1CCN(S(=O)(=O)c2cccc3nonc23)CC1	-10.5
O=C(Nc1ncc(Br)s1)C1CCCN1S(=O)(=O)c1cccc2cccnc12 (centres unmarked)	-3.36
O=C(CCCOc1ccccc1)Nc1cccc(C(=O)O)c1	12.6
CC(Oc1cccnc1[N+](=O)[O-])C(=O)Nc1ccc(Cl)cn1 (centres unmarked)	-16.6
N#CC1=C(N)SC(N)=C(C#N)C1CCc1ccccc1	26.4
COc1ccc(CCC(C)NCc2ccc(F)cc2)cc1 (centres unmarked)	-44.8
C[C@]12CC[C@@H](O)C[C@@H]1CC[C@@H]1[C@@H]2CC[C@]2(C)[C@@H](O)CC[C@@H]12	19.8
O=C(NCCCc1ccccc1)C1CCN(S(=O)(=O)c2ccc(F)cc2)CC1	-60.7
COc1ccc(/C=N/NC(=O)CCC(=O)Nc2ccc(Br)cc2)c(OC)c1	5.6
CN1CCC(N2CCN(c3cccc(C(F)(F)F)c3)CC2)CC1	-12.8
O=C(CN1CCN(Cc2cccc(F)c2)CC1)Nc1ccccc1F	-55.9
c1ccc(CCn2c(SCc3ccccc3)nnc2-c2ccncc2)cc1	-41.4
CCOc1ccc(N(CC(=O)NC(C(C)C)C(C)C)S(=O)(=O)c2ccc(OC)c(OC)c2)cc1	38
CCOc1ccc(C(=O)NCC(=O)N2CC=C(c3ccccc3)CC2)cc1OCC	-62.9
COc1ccc(-c2cc(C(=O)c3c(N)n(C)c(=O)n(C)c3=O)c3ccccc3n2)cc1	-15.5
CCCOc1ccc(/C=N/NC(=O)C(C)Sc2ccccn2)cc1OCC (centres unmarked)	14.9
COc1ccccc1C(=O)C1CCCN(Cc2cnc(C)s2)C1 (centres unmarked)	-8.13
COc1cccc(CC2(CO)CCN(Cc3cn(C)nc3C)CC2)c1	18.3
COc1ccc(NC(=O)CN(C)CC(=O)Nc2sc3c(c2C#N)CCC3)cc1	0.0459
O=C(NCc1ccc(Cl)cc1)c1ccc2c(=O)n(CC3CCCO3)c(=S)[nH]c2c1 (centres unmarked)	7.01
O=C(Nc1cc(S(=O)(=O)N2CCCCC2)ccc1Cl)c1ccncc1	-50.2
Cc1cc(NC(=O)CSc2nc3sc4c(c3c(=O)n2C)CCCC4)no1	7.47
Cc1ccc(OP(=O)(O)Oc2ccc(C)cc2)cc1	2.09
CCc1ccc(CN2CCC(Oc3ccc(C(=O)N4CCCCC4)cc3)CC2)cc1	-78.4
NC(=O)/C(=C/c1ccco1)NC(=O)/C=C/c1ccccc1	-5.56
Cc1cc(C)cc(NC(=O)COc2coc(CN3CCc4ccccc43)cc2=O)c1	2.85

Compound	hERG current change (%, negative = inhibition) at 10uM [%]
CCOC(=O)C1CCCN(C/C=C/c2ccccc2)C1 (centres unmarked)	-24.5
Cc1cc(C)cc(NC(=O)C(OC(=O)c2cc[n+]([O-])cc2)c2ccccc2)c1 (centres unmarked)	-74
Cn1c(CN2CCOCC2)nnc1SCC(=O)Nc1cccc(C(F)(F)F)c1	-1.04
O=C(Nc1nnc(-c2ccc(Cl)cc2)o1)c1cccc(N2C(=O)CCC2=O)c1	12.2
CC(C(=O)N(C)C1CCCCC1)N1CCC(C(N)=O)CC1 (centres unmarked)	25
CCn1c(SCC(=O)NC2CCCc3ccccc32)nnc1-c1cccs1 (centres unmarked)	-24.6
CCOC(=O)C1CCCN(c2c(N3CCN(C)CC3)c(=O)c2=O)C1 (centres unmarked)	8.41
CC(C)CCN(CCC(C)C)CC(O)Cn1c2ccccc2c(=O)c2ccccc21 (centres unmarked)	-22
Cn1c(=O)cc(SCC(=O)NCCN2CCN(c3ccccc3F)CC2)c2cc(Cl)ccc21	-54.1
O=C(Nc1ccc(C(=O)N2CCC(O)(c3ccc(Cl)c(C(F)(F)F)c3)CC2)cc1)c1ccc(Br)o1	8.21
OCC1CCCN(C(=S)NCCc2ccccc2)C1 (centres unmarked)	0.885
Cn1c(N)c(C(=O)COC(=O)CCCc2nc3ccccc3s2)c(=O)n(C)c1=O	9.03
CC(C)(C)c1nnc(NC(=O)c2cc(-c3ccccc3)nc3ccccc23)s1	17.3
CCOC(=O)c1[nH]c2ccc(OC)cc2c1NC(=O)c1ccc2c(c1)OCO2	17.1
CCCn1cc(NC(=O)c2cc(-c3ccccc3)on2)cn1	-21.5
c1ccc(-n2cc(CN3CCCC3)c(-c3ccc4c(c3)OCO4)n2)cc1	-73
CCc1nnc(SCc2ccc(OC(C)C)cc2)n1N	9.36
CCc1ccccc1NC(=S)N(CCN(C)C)C(C)c1cccnc1 (centres unmarked)	-7.25
CC(=O)c1cccc(NC(=O)C(C)OC(=O)CN2C(=O)NC(C)(C)C2=O)c1 (centres unmarked)	23.8
O=C(COc1ccc(Br)cc1CO)Nc1ccc(F)cc1	-32.8
COc1ccc(C2/C=C\CN(CC(C)C)CC(=O)N2Cc2ccc(F)cc2)cc1 (centres unmarked)	-6.03
O=C1c2ccccc2S(=O)(=O)N1CC(O)Cn1c2ccccc2c2ccccc21 (centres unmarked)	3.03
COc1ccccc1CCNC(=O)C1CCN(C(=O)/C=C/c2ccccc2)CC1	-13.8
CCn1cc(CN2CCCC(C(=O)c3sccc3C)C2)cn1 (centres unmarked)	-27.3
CCCS(=O)(=O)c1nc(S(=O)(=O)c2ccc(C)cc2)c(NCCCn2ccnc2)s1	-29.6
O=C1N(Cc2cccc(Cl)c2)C[C@@H]2C[C@@H](c3ccccn3)N3CCC[C@@]123	-18.5
